Sampled rows, rich in hits. Any-hit rate of the full collection: about 14%.
Pf growth 48h: inhibits P. falciparum growth in the first generation, 48 h. P. falciparum luciferase growth in erythrocytes, 48 h. Potency, µM (titrated, usually from 28.7 µM), hits mostly inhibitors. 310,000 compounds, 5.9% hits. AID 504832
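First compound was added to culture medium, then infected red cells at 0.1% parasitemia and 2% hematocrit (final). After incubation at 37 C under 5% CO2, luciferase detection reagent was dispensed and light output recorded.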
Sm TGR inh: S. mansoni TGR enzyme inhibition; purified TGR, DTNB reduction, TNB absorbance 405 nm; Potency, µM (highest dose often 114 µM), actives largely listed as inhibitors; 360,000 compounds, 3% hits; AID 485364; note: nearly all actives have a fitted effect of over 60% in size
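TGR 20 nM + NADPH 100 uM (dispensed conc.), cpd preinc 15 min RT; start with NADPH (500 uM addition) then DTNB (15 mM addition). Kinetic TNB absorbance, 405 nm filter. Four-parameter Hill fit across titration.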
Giardia FBPA inh: Giardia lamblia aldolase inhibition. purified Giardia FBPA. Potency, µM (titrated, usually from 59.6 µM), most hits filed as inhibitors. 290,000 compounds, 0.71% hits. AID 2451; note: nearly all actives have a fitted effect of over 55% in size
Target sequence (A8B2U2 whole entry, looked up): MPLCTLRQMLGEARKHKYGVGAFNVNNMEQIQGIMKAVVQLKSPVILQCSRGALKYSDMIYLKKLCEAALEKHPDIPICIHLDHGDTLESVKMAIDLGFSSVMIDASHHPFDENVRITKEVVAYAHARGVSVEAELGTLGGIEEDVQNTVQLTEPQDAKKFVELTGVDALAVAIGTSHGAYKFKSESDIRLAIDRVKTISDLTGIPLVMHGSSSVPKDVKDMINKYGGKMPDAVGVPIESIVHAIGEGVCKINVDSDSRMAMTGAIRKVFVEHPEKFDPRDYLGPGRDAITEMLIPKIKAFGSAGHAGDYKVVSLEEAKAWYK
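40 nM FBPA preincubated 10 min at RT with compound (up to 57.5 uM final), then substrate plus GAPDH/TPI/NAD/arsenate coupling and diaphorase/resazurin added. Fluorescence read after 20 min at RT, 525/598 nm.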
Pf growth 96h: P. falciparum growth inhibition at 96 hours. P. falciparum luciferase reporter growth, 96 h. Potency, µM (top dose mostly 28.7 µM), usual class: inhibitors. 320,000 compounds, 6.9% hits
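Erythrocytes infected with luciferase-expressing P. falciparum were dispensed at 2% hematocrit and 0.05% parasitemia (final), then incubated with compounds 96 hours at 37 C in 5% CO2. Luminescence after detection reagent addition reported growth.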
HCMV antiviral: inhibitors of human cytomegalovirus; activity change, negative = inhibition, % at 57.5 µM; 410,000 compounds, 4.5% hits; AID 1259415; HFF cells, HCMV-luciferase reporter, 72 h; active compounds read low; in the data active = activity change below about -60%; inconclusive = no clear call, values can overlap the other calls; inactive = above about -39%
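Two-dose cell screen: HFF monolayers treated with compounds and infected with luciferase-expressing HCMV at 1 PFU/cell, 72 h at 37C, then lysed for luciferase measurement.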
A number is an active result; – = inactive; ? = inconclusive; · = no result given; [ ] = remark or other dose. Unless noted, calls come from the whole dose curve; as a rule, active = well fitted curve in the direction sought with a large enough effect; inconclusive = small, poorly fitted or top-dose-only effect, or another doubt; inactive = no such curve, though single readings can be large; an effect the other way counts as inactive or inconclusive.

SMILES | Pf growth 48h | Sm TGR inh | Giardia FBPA inh | Pf growth 96h | HCMV antiviral
CN1CCC(=NNc2ccc(S(=O)(=O)N3CCOCC3)cc2[N+](=O)[O-])CC1 | – | ? | – | – | ?
O=C(c1cn(-c2ccccc2)nc1-c1cccc(Br)c1)N1CCOCC1 | ? | · | – | – | -63.4
COc1ccc2c(c1)C(=NNc1ccc(C(=O)O)cc1)c1cc(OC)ccc1-2 | ? | – | – | – | –
CCN(Cc1ccccc1)c1ccc(/C=N/N=C(N)N)cc1 | 1.47µM | – | – | 1.65µM | -61.9
COc1ccc(-c2sc3ccc(N4CCOCC4)cc3c2C#CCO)cc1 | · | · | · | · | -87
CNS(=O)(=O)c1cn(CC(=O)N2CCN(c3cccc(Cl)c3)CC2)cc1S(=O)(=O)NC | · | – | · | · | –
CC(C)NC(=O)N1CCC2(CC1)CCN(C(=O)c1cccc(F)c1)CC2 | · | · | – | · | ·
O=C(c1cc2sccc2n1Cc1ccc(F)cc1)N1CCCc2ccccc21 | 9.3µM | – | – | ? | –
Cc1cccc(CN2C(=O)N/C(=C/c3cc(C)n(-c4ccccn4)c3C)C2=O)c1 | 13µM | – | – | · | –
OCCCNc1c2ccccc2nc2ccccc12 | 5.2µM | – | – | – | -102
N#Cc1nc(-c2ccc(OCc3ccccc3)cc2)oc1NCc1cccnc1 | ? | – | – | ? | ?
C/C(=N\NC(=O)C1COc2ccccc2O1)c1ccccn1 (centres undefined) | 2.6µM | – | – | 2.6µM | -102
CC1=C(C(=O)N(C(C)C)C(C)C)CC(CC(=O)NCc2cccc3ccccc23)C(=O)N1Cc1ccc(F)cc1 (centres undefined) | · | · | · | · | –
Cc1cc(C(=O)NCc2cccnc2)no1 | – | – | – | · | –
O=C1NC(=O)C(=Cc2ccc(OCCOc3ccc([N+](=O)[O-])cc3)cc2)C(=O)N1 | – | 15.8µM | – | – | –
OC[C@@H]1CN(Cc2ccccc2)C[C@H](n2cnc3c(NC4CCCC4)ncnc32)O1 | · | · | · | · | –
C=CCN1[C@H](C)[C@H](c2ccccc2)Oc2cc(Br)ccc2S1(=O)=O | · | · | · | · | –
Cn1cc(-c2cc3n(n2)CCC(=O)N3CCCC(=O)NCc2ccc(F)cc2)c2ccccc21 | · | – | · | · | –
COC(=O)C1=C(C)N(Cc2ccco2)C(=O)N[C@@H]1c1ccccc1 | – | 35µM | – | – | –
CCN(CC)c1ccc(NC(=O)c2cccc(C)c2)cc1S(=O)(=O)Nc1ccccc1OC | 7.38µM | – | – | 2.94µM | –
COc1ccc(NC(=O)Cn2c(=O)n(CC3CCCO3)c(=O)c3ccccc32)cc1 (centres undefined) | · | – | · | · | –
Cc1onc(-c2ccccc2Cl)c1C(=O)Nc1ccc(-c2nnc3n2CCCCC3)cc1 | 9.28µM | – | – | · | –
CCc1ccccc1N(CC(=O)NC(C)c1ccccc1)S(C)(=O)=O (centres undefined) | – | – | – | – | –
Cc1cccc(N2CCN(C(=O)C3CC(=O)N(C4CCCC4)C3)CC2)c1C (centres undefined) | – | – | · | ? | -63
CCC(C)(C)n1nnnc1CN(Cc1cccs1)Cc1cc2cc(OC)ccc2[nH]c1=O | 13.1µM | – | – | · | ?
SMILES | Pf growth 48h | Sm TGR inh | Giardia FBPA inh | Pf growth 96h | HCMV antiviral
O=C(CNC(c1ccccc1)c1ccccc1)Nc1cc([N+](=O)[O-])ccc1Cl | ? | – | – | 13µM | –
O=C(C[n+]1cccc(CNC(=O)c2ccc(OC(F)F)cc2)c1)Nc1ccc(F)cc1 | 8.3µM | – | – | 0.74µM | –
Cc1nn(-c2cccc(Cl)c2)c2nc(-c3cccnc3)cc(C(F)(F)F)c12 | · | – | · | · | –
COC(=O)C1=C(C)NC2=C(C1c1ccc(O)cc1)S(=O)(=O)c1ccccc12 (centres undefined) | · | – | – | – | –
N=c1c(C(=O)NCC2CCCO2)cc2c(=O)n3ccccc3nc2n1Cc1ccc(Cl)cc1 (centres undefined) | 10.4µM | – | · | ? | -83.3
COc1cccc(CN2CCN(CCCc3ccccc3)C(CCO)C2)c1O (centres undefined) | – | – | – | 7.4µM | –
CSc1nccc(N2CCN(c3ccc(F)cc3)CC2)n1 | ? | – | – | 12µM | ?
O=C(/C=C/C(=O)Oc1ccccc1C(=O)O)Oc1ccccc1C(=O)O | · | · | – | · | ·
CCN(C[C@H]1N[C@@](CC)(C(=O)OC)[C@H]2C(=O)N(C)C(=O)[C@@H]12)C(=O)c1ccc(C(C)(C)C)cc1 | · | · | · | · | –
O=[N+]([O-])c1ccc(-c2cnc(SC(c3ccccc3)c3ccccc3)[nH]2)cc1 | ? | – | – | 7.4µM | ?
COc1cccc([C@H](O)Cn2cc(-c3cccc(CON=C(C)C)c3)nn2)c1 | · | · | –[12.9 µM] | · | ·
CN(C)S(=O)(=O)c1ccc(NC(=O)CN2CCCCCC2)cc1 | – | – | – | – | –

High-throughput results as filed in PubChem.
